ChEMBL document CHEMBL4513216, “Probing the Open Global Health Chemical Diversity Library for Multistage-Active Starting Points for Next-Generation Antimalarials” (ACS Infect Dis, 2020)
Screen size: about 69,000 compounds; about 8,600 (12%) showed an effect of 50% or more. What follows is part of a selection rich in strong results, with near analogues and random picks from the rest.

tested on: Plasmodium berghei; assay: Screen against P. berghei liver stage (PbLuc), transformed with Luciferase, at 10uM; format: functional, HepG2; details: tested at 10 uM

Structure (SMILES)	INHIBITION
CCn1ncc2c1C(COC)CN(Cc1ccco1)C2 (stereo unspecified)	39.2%
CC(C)NC(=O)C1CN(Cc2ccsc2)Cc2ccnn2C1 (stereo unspecified)	37.9%
CCN(CC)C(=O)[C@@H]1C[C@H](n2cc(-c3ccccn3)nn2)CN1	34%
CC(=O)NCC(=O)NCC1Cn2nnc(-c3cccc(F)c3)c2CO1 (stereo unspecified)	27.6%
CCOC(=O)CCNC(=O)c1cc(Cl)cc2cccnc12	30.5%
CCOCC1CC2(CCN(C(=O)c3ccccn3)CC2)CO1 (stereo unspecified)	32.4%
COc1cc(N2CCC3(CCCN(Cc4ccccn4)C3)C2)ncn1 (stereo unspecified)	84.7%
O=C(OCC1CCCN1)c1cccc(NC(=O)c2ccco2)c1 (stereo unspecified)	-142%
CNC(=O)[C@@H]1CC[C@@H]2[C@@H](CCN2Cc2cn(C)c3ccccc23)O1	-20.1%
CCN(CC)CCn1cc(NC2CCSCC2)cn1	-3.21%
CCCSc1nn(CCN(C)C)c2nc3sc(C)c(CC)c3c(=O)n12	88.1%
O=C(Cc1cccnc1)N1CCCC2(CCN(C3CCOCC3)C2)C1 (stereo unspecified)	-62.2%
CCn1cc(N)c(-c2nnc3n2CCC3)n1	24.8%
CCc1nccn1C1CCCN(C(=O)c2cnn3ccc(C)nc23)C1 (stereo unspecified)	24.6%
Cn1nc(Cn2ccnc2)c2c1CN(Cc1ccoc1)C2	-9.42%
COCCNC(=O)c1cc2c(c3ccccc3n2C)n1C(=O)N(C)C	36.9%
COCCN1CCc2cc(C(=O)NCC3CC3)c(NC(C)C)nc2CC1	51.6%
Cc1ccccc1S(=O)(=O)N[C@@H]1CC[C@@H](N2CCNC(=O)C2)[C@@H]1O	6.65%
CCCC(=O)N1CCc2nc3cc(OC)c(OC)cc3c(=O)n2CC1	44.1%
O=C1CC2(CCN(CCCO)CC2)CN1Cc1ccc(F)c(F)c1	36.8%
COc1ccc(C(O)CN2CC(n3cc(C)cn3)C2)cc1 (stereo unspecified)	57.2%
CC(C)c1nnc2n1CCN(C(=O)c1cc3cc(F)ccc3[nH]1)C2	45.7%
CCc1noc(CCCC(=O)N2CCCC(c3ccn[nH]3)C2)n1 (stereo unspecified)	42.8%
CNC(=O)C1(C)CCCN(c2cnccn2)C1 (stereo unspecified)	-26.2%

Structure (SMILES)	INHIBITION
COc1cccc2c1OCC(Cc1cc(C(=O)N3CCCC3)ccn1)C2 (stereo unspecified)	57.2%
O=C(Nc1ccccc1N1CCOC1=O)N1CCSCC1	52.2%
Cc1ccc(NC2CCN(C(=O)C(C)n3cncn3)CC2)nn1 (stereo unspecified)	-19.4%
CC(CNCc1ccc(F)cc1)Oc1ccccn1 (stereo unspecified)	13.8%
Cc1nnc2n1CCN(C(C)c1nnc(-c3cccs3)o1)C2 (stereo unspecified)	13.5%
CC[S+]([O-])CCc1nc(CC(C)C)nn1-c1ccc2c(c1)OCCO2 (stereo unspecified)	30.3%
Nc1ccc(C(=O)N2C[C@H]3CC[C@@H](C2)N(Cc2ccccc2)C3)cn1	-20.8%
COCCN(CCOC)c1nc2c(s1)c(C)nn2C	65.6%
COc1cc(N2C[C@H]3OCC[C@H]3[C@H](C(=O)N3CCCC3)C2)ncn1	30.3%
CN1CCS(=O)(=O)[C@@H]2CCN(C(=O)CC(C)(C)C)CC[C@@H]21	35.8%
CNc1ccnc(N(C)Cc2cc(-c3cccs3)n[nH]2)n1	88.4%
CCCn1ccnc1-c1nccn1CCN(C)C	34.1%
CCc1nc(CNC(C)(CO)C2CCCCC2)no1 (stereo unspecified)	37.4%
Cc1ccc(CN2CC[C@H](O)[C@@H](n3ccc(=O)[nH]c3=O)CC2)cc1	37.6%
Cc1cn2nc(N3CCN(Cc4c(C)noc4C)CC3)sc2n1	58.5%
Cc1cc(-c2cnc(NC3CCCC3)nc2-c2ccoc2)on1	41.2%
CC(C)n1ncc2cc(NC(=O)N3CCSCC3)cnc21	11.2%
CC(C)CNC(=O)c1cn(C(C)C)cc2c(=O)[nH]nc1-2	36.8%
O=C(CN1C(=O)CCC1=O)NCc1cc(C2CC2)n(C2CCCC2)n1	13.9%
CC(C)OCCC(=O)NCC(O)c1c(Cl)cccc1Cl (stereo unspecified)	17.8%
Cc1noc(C)c1C(=O)Nc1ccc2ncn(CC(C)C)c(=O)c2c1	29.9%
Cc1cnnn1Cc1ncn2c1CN(Cc1cccs1)CCC2	15.9%
CCCn1cc(NC(=O)c2cccc(CN3CC[C@H](O)C3)c2)nn1	65.6%
Cc1c(Br)cccc1C(=O)NCC1CCNCC1	39.7%

Structure (SMILES)	INHIBITION
Cc1ccccc1C(=O)N1CC[C@@H](N(C)C)[C@@H]1Cc1cnn(C)c1	34.6%
COc1nc2c(cc1C(=O)NCc1nc(CSC)no1)CCC2	43.1%
O=C([C@@H]1COC[C@H]2CN(C3CCOCC3)C[C@H]21)N1CCOCC1	-5.69%
Cc1ccc(-c2cc(C(=O)NCCN3CCCS3(=O)=O)[nH]n2)o1	-7.25%
Cc1cc(C)nc(N2CCC(c3cccc(CCC(=O)O)n3)CC2)n1	4.13%
CNc1cc(C(=O)N2CCCCC2CCn2ccnc2C)ccn1 (stereo unspecified)	64.5%
O=C(NCCc1ccccc1)N1CC[C@@H]2CNS(=O)(=O)[C@@H]2CC1	23.1%
O=C(c1cc(Cl)c(Br)[nH]1)N1CCN(Cc2ccco2)CC1	63.8%
CCOCC1CN(CC2CC2)Cc2nn(C)cc21 (stereo unspecified)	52%
CCc1ncc(CN2CCCC3(CCC(=O)N(CCC(C)C)C3)C2)cn1 (stereo unspecified)	0.818%
O=C(OCC1CCN(c2ccccc2)C1)c1cscn1 (stereo unspecified)	51.7%
Cc1ccc(OCCN(C)C(=O)CCCN2CCCC2=O)c(C)c1	-12.6%
CC(C)(C)c1n[nH]c(C2CN(C(=O)c3csnn3)CCO2)n1 (stereo unspecified)	11.1%
Cn1cc(-c2nc(C3CCN(S(C)(=O)=O)CC3)cc3c2ncn3C)cn1	15.7%
NC(=O)c1cc(-c2cccc(C(=O)O)c2)cs1	29.8%
CN(C)CC(=O)N1CCc2sc(C(=O)NCC3CC3)cc21	-17.1%
O=C(CN1C=Nc2ccccc2S1(=O)=O)NCc1ccccc1	7.27%
O=C(N[C@H]1CN(c2nc(CO)cs2)C[C@@H]1C1CC1)C1CCCCC1	50.4%
Cc1c(Cl)c(C(F)(F)F)nn1C(C)C(=O)NC1CCN(C)CC1 (stereo unspecified)	26.8%
COCCN1CC2(CCCN(C(=O)CCCc3cccs3)C2)CCC1=O (stereo unspecified)	25.1%
CS(=O)(=O)NCC1CCCN(C(=O)c2ccc(Cl)o2)C1 (stereo unspecified)	15%
CC(NC1CCCC1)c1ccccc1-n1cccn1 (stereo unspecified)	-8.66%
Cc1cc(CN(C)Cc2ccccc2N2CCCCC2)n[nH]1	20.2%
